# Screen size: about 5,500 compounds; about 2,000 (36%) were called active. Another 18% or so got no clear call; they are omitted. This is one part of the list. A number with no mark means an inactive call. No stated cut-off is given here; in the data, active means normalized growth mostly below about 0.91 (no sharp cut-off); inconclusive means no clear call, values can overlap the other calls; inactive means mostly above about 0.92.
# Test: chemical genetic growth profiling, strain panel (AID 1159580);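 further: tested at 20 µM; growth read once vehicle control cultures reached saturation at 30 °C; 1 = growth at the plate median or of vehicle wells; lower values mean less growth of the strain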
# Details: growth OD
smiles,measurement,setting,value
COc1ccc(CCN2CCC(Nc3nc4ccccc4n3Cc3ccc(F)cc3)CC2)cc1,normalized growth,"S. cerevisiae deletion strains, locus YJR066W, strain TOR1, hits give low values",0.931
same,normalized growth,"S. cerevisiae deletion strains, locus YKL009W, strain mrt4, hits give low values",0.99
same,normalized growth,"S. cerevisiae deletion strains, locus YKL068W, hits give low values",0.991
same,normalized growth,"S. cerevisiae deletion strains, locus YKL085W, strain MDH1 (second series), hits give low values",1.04
same,normalized growth,"S. cerevisiae deletion strains, locus YKL085W, strain MDH1, hits give low values",1.04
same,normalized growth,"S. cerevisiae deletion strains, locus YKL160W, strain elf1, hits give low values",0.961
same,normalized growth,"S. cerevisiae deletion strains, locus YKL190W, strain CNB1, hits give low values",0.992
same,normalized growth,"S. cerevisiae deletion strains, locus YKR001C, strain vps1, hits give low values",0.999
same,normalized growth,"S. cerevisiae deletion strains, locus YKR026C, strain gcn3, hits give low values",0.945
same,normalized growth,"S. cerevisiae deletion strains, locus YKR091W, strain srl3, hits give low values",0.987
same,normalized growth,"S. cerevisiae deletion strains, locus YLL001W, strain dnm1, hits give low values",0.954
same,normalized growth,"S. cerevisiae deletion strains, locus YLL026W, hits give low values",0.974
same,normalized growth,"S. cerevisiae deletion strains, locus YLL041C, strain sdh2, hits give low values",0.969
same,normalized growth,"S. cerevisiae deletion strains, locus YLR027C, strain aat2, hits give low values",0.978
same,normalized growth,"S. cerevisiae deletion strains, locus YLR039C, strain RIC1, hits give low values",1.19
same,normalized growth,"S. cerevisiae deletion strains, locus YLR058C, strain SHM2, hits give low values",0.974
same,normalized growth,"S. cerevisiae deletion strains, locus YLR102C, strain apc9, hits give low values",0.991
same,normalized growth,"S. cerevisiae deletion strains, locus YLR113W, strain HOG1, hits give low values",0.976
same,normalized growth,"S. cerevisiae deletion strains, locus YLR221C, strain rsa3, hits give low values",0.951
same,normalized growth,"S. cerevisiae deletion strains, locus YLR258W, strain gsy2, hits give low values",0.962
same,normalized growth,"S. cerevisiae deletion strains, locus YLR262C, strain YPT6 (second series), hits give low values",1.05
same,normalized growth,"S. cerevisiae deletion strains, locus YLR262C, strain YPT6, hits give low values",1.21
same,normalized growth,"S. cerevisiae deletion strains, locus YLR268W, strain sec22, hits give low values",0.969
same,normalized growth,"S. cerevisiae deletion strains, locus YLR320W, strain mms22, hits give low values",0.85 (active)
same,normalized growth,"S. cerevisiae deletion strains, locus YLR330W, strain CHS5, hits give low values",0.995
same,normalized growth,"S. cerevisiae deletion strains, locus YLR342W, strain FKS1 (second series), hits give low values",0.945
same,normalized growth,"S. cerevisiae deletion strains, locus YLR342W, strain FKS1, hits give low values",0.969
same,normalized growth,"S. cerevisiae deletion strains, locus YLR357W, strain rsc2, hits give low values",0.986
same,normalized growth,"S. cerevisiae deletion strains, locus YLR370C, strain arc18, hits give low values",0.892 (active)
same,normalized growth,"S. cerevisiae deletion strains, locus YLR371W, strain rom2, hits give low values",0.986
same,normalized growth,"S. cerevisiae deletion strains, locus YLR384C, strain iki3, hits give low values",1
same,normalized growth,"S. cerevisiae deletion strains, locus YLR418C, strain cdc73, hits give low values",0.943
same,normalized growth,"S. cerevisiae deletion strains, locus YML016C, strain PPZ1, hits give low values",0.979
same,normalized growth,"S. cerevisiae deletion strains, locus YML032C, strain rad52, hits give low values",0.955
same,normalized growth,"S. cerevisiae deletion strains, locus YML120C, strain ndi1, hits give low values",0.978
same,normalized growth,"S. cerevisiae deletion strains, locus YML124C, strain tub3, hits give low values",0.991
same,normalized growth,"S. cerevisiae deletion strains, locus YMR058W, strain fet3, hits give low values",0.865 (active)
same,normalized growth,"S. cerevisiae deletion strains, locus YMR078C, strain ctf18, hits give low values",0.987
same,normalized growth,"S. cerevisiae deletion strains, locus YMR125W, strain sto1, hits give low values",0.964
same,normalized growth,"S. cerevisiae deletion strains, locus YMR129W, hits give low values",0.995
same,normalized growth,"S. cerevisiae deletion strains, locus YMR205C, strain PFK2, hits give low values",0.908
same,normalized growth,"S. cerevisiae deletion strains, locus YMR223W, strain ubp8, hits give low values",0.988
same,normalized growth,"S. cerevisiae deletion strains, locus YMR231W, strain pep5, hits give low values",0.997
same,normalized growth,"S. cerevisiae deletion strains, locus YMR263W, strain SAP30, hits give low values",0.997
same,normalized growth,"S. cerevisiae deletion strains, locus YMR307W, strain GAS1, hits give low values",0.894
same,normalized growth,"S. cerevisiae deletion strains, locus YNL067W, strain RPL9B, hits give low values",0.982
same,normalized growth,"S. cerevisiae deletion strains, locus YNL071W, strain lat1, hits give low values",0.959
same,normalized growth,"S. cerevisiae deletion strains, locus YNL128W, strain TEP1, hits give low values",0.984
same,normalized growth,"S. cerevisiae deletion strains, locus YNL153C, strain GIM3, hits give low values",1
same,normalized growth,"S. cerevisiae deletion strains, locus YNL183C, strain NPR1, hits give low values",0.946
same,normalized growth,"S. cerevisiae deletion strains, locus YNL209W, strain ssb2, hits give low values",0.962
same,normalized growth,"S. cerevisiae deletion strains, locus YNL233W, strain BNI4, hits give low values",0.959
same,normalized growth,"S. cerevisiae deletion strains, locus YNL250W, strain rad50, hits give low values",0.988
same,normalized growth,"S. cerevisiae deletion strains, locus YNL271C, strain bni1, hits give low values",0.982
same,normalized growth,"S. cerevisiae deletion strains, locus YNL298W, strain CLA4, hits give low values",0.987
same,normalized growth,"S. cerevisiae deletion strains, locus YNL307C, strain MCK1, hits give low values",0.969
same,normalized growth,"S. cerevisiae deletion strains, locus YNL322C, strain KRE1 (second series), hits give low values",0.991
same,normalized growth,"S. cerevisiae deletion strains, locus YNR049C, strain mso1, hits give low values",0.96
same,normalized growth,"S. cerevisiae deletion strains, locus YNR052C, strain pop2, hits give low values",0.982
same,normalized growth,"S. cerevisiae deletion strains, locus YOL006C, strain TOP1, hits give low values",0.759
same,normalized growth,"S. cerevisiae deletion strains, locus YOL012C, strain htz1",0.955
same,normalized growth,"S. cerevisiae deletion strains, locus YOL147C, strain pex11, hits give low values",0.99
same,normalized growth,"S. cerevisiae deletion strains, locus YOR001W, strain rrp6, hits give low values",0.881 (active)
same,normalized growth,"S. cerevisiae deletion strains, locus YOR061W, strain CKA2, hits give low values",0.969
same,normalized growth,"S. cerevisiae deletion strains, locus YOR069W, strain VPS5, hits give low values",0.993
same,normalized growth,"S. cerevisiae deletion strains, locus YOR070C, strain gyp1, hits give low values",0.944
same,normalized growth,"S. cerevisiae deletion strains, locus YOR080W, strain dia2, hits give low values",1
same,normalized growth,"S. cerevisiae deletion strains, locus YOR083W, strain WHI5, hits give low values",0.927
same,normalized growth,"S. cerevisiae deletion strains, locus YOR106W, strain vam3, hits give low values",0.969
same,normalized growth,"S. cerevisiae deletion strains, locus YOR136W, strain idh2, hits give low values",0.98
same,normalized growth,"S. cerevisiae deletion strains, locus YOR144C, strain elg1, hits give low values",0.986
same,normalized growth,"S. cerevisiae deletion strains, locus YOR184W, strain ser1, hits give low values",0.953
same,normalized growth,"S. cerevisiae deletion strains, locus YOR231W, strain MKK1, hits give low values",0.973
same,normalized growth,"S. cerevisiae deletion strains, locus YOR265W, strain rbl2, hits give low values",0.993
same,normalized growth,"S. cerevisiae deletion strains, locus YOR270C, strain vph1, hits give low values",0.607 (active)
same,normalized growth,"S. cerevisiae deletion strains, locus YOR290C, strain snf2, hits give low values",0.633 (active)
same,normalized growth,"S. cerevisiae deletion strains, locus YOR316C, strain cot1, hits give low values",0.994
same,normalized growth,"S. cerevisiae deletion strains, locus YPL051W, strain arl3, hits give low values",0.968
same,normalized growth,"S. cerevisiae deletion strains, locus YPL078C, strain atp4, hits give low values",0.975
same,normalized growth,"S. cerevisiae deletion strains, locus YPL106C, strain sse1, hits give low values",0.894
same,normalized growth,"S. cerevisiae deletion strains, locus YPL240C, strain hsp82, hits give low values",0.986
same,normalized growth,"S. cerevisiae deletion strains, locus YPL241C, strain CIN2, hits give low values",0.992
same,normalized growth,"S. cerevisiae deletion strains, locus YPL256C, strain CLN2, hits give low values",0.982
same,normalized growth,"S. cerevisiae deletion strains, locus YPR119W, strain clb2, hits give low values",0.988
same,normalized growth,"S. cerevisiae deletion strains, locus YPR141C, strain kar3, hits give low values",0.991
same,normalized growth,"S. cerevisiae deletion strains, locus YPR163C, strain tif3, hits give low values",0.988
same,normalized growth,"S. cerevisiae deletion strains, locus YPR167C, strain met16, hits give low values",0.976
same,normalized growth,"S. cerevisiae deletion strains, strain wtn01, hits give low values",0.974
same,normalized growth,"S. cerevisiae strains, strain wild type, hits give low values",0.986
